Rows were chosen to be rich in hits. Some 3.3% of all compounds tested hit in one or more screens of this group.
Anthrax LF inh2 = blocks Bacillus anthracis lethal factor protease. inhibition, % at 10 µM. multiplex microsphere protease cleavage assay, LF. hit rate 0.12% among 360,000. P15917; further: plate controls were buffer without enzyme for full effect and enzyme alone for no effect
SSB-PriA inh = inhibitors of Klebsiella pneumoniae PriA binding to SSB C-terminal tail; AID 1272365; AlphaScreen SSBct-PriA binding, biotinylated peptide; hit rate 0.6% among 430,000; inhibition, % at 33 µM; in the data active means inhibition mostly above about 37%, no sharp cut-off; inactive means mostly below about 20%;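 further: plate controls were negative control peptide for no effect and reference peptide for full effect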
BoNT F protease = BoNT F light chain protease inhibition; hit rate 0.22% among 360,000; Multiplex microsphere protease cleavage assay, flow cytometry; inhibition, % at 10 µM; in the data active means inhibition above about 35%, passing the limit was not always enough; inconclusive means no clear call, values can overlap the other calls; further: plate controls were buffer without enzyme for full effect and enzyme alone for no effect
Bead autofluor = compound fluorescence in toxin protease inhibitor counterscreen; fluorescence intensity (concentration not given with the values); hit rate 3.1% among 360,000; compound autofluorescence counterscreen, microsphere flow cytometry; stronger effect = higher value; in the data active means fluorescence intensity above about 16000; inconclusive means no clear call, values can overlap the other calls
BoNT-A LC inh2 = BoNT A light chain protease inhibition. multiplex microsphere protease substrate cleavage, flow cytometry. inhibition, % at 10 µM. hit rate 0.17% among 360,000; further: plate controls were buffer without enzyme for full effect and enzyme alone for no effect
MazF activator = MazEF (E. coli) toxin RNase activation | P0AE70 | FAM/BHQ RNA-DNA oligo cleavage fluorescence, 5 h | activation, % at 20 µM | hit rate 0.32% among 350,000 | AID 504720; in the data active means activation above about 50%
* = called active by the depositor; ? = inconclusive; / = no result given. Unless noted, no stated cut-off is given here; in the data, active means inhibition above about 30%; inconclusive means no clear call, values can overlap the other calls; inactive means below that.

SMILES	Anthrax LF inh2	SSB-PriA inh	BoNT F protease	Bead autofluor	BoNT-A LC inh2	MazF activator
Cc1cc(C)cc(NC(=O)c2cccn2-c2ncc(C(F)(F)F)cc2Cl)c1	-2.8	6.2	-6.7	25062*	?	-7.1
COc1ccc(N2CCN(Cc3nc(N)nc(Nc4ccc(C)c(Cl)c4)n3)CC2)cc1	-5.2	49.2	-2.5	21102*	-0.7	2.3
CCCSc1ccc([C@@H]2[C@H]3C(=O)N(CC)C(=O)[C@H]3[C@]3(C(=O)OC)CCCCN23)cc1	1.3	0.4	21.6	22612*	-6.8	-75.9
CCOC(=O)c1c(NC(=O)c2cccc(Br)c2)sc(C)c1C	/	-12.0	/	/	/	/
COC(CNC(=O)CCc1cccc(Cl)c1)c1ccccc1C (configuration not stated)	/	-25.0	/	/	/	/
CN1C(=O)C(C)(C)COc2ccc(NC(=O)c3ccc(Br)o3)cc21	/	24.0	/	/	/	/
O=C(NC1CCCCC1)c1noc2c1CCCCC2	1.2	-9.1	1.3	22953*	2.2	-4.1
CCc1ccc(NC2=NC(C(=O)NC3CCCCC3)CC(=O)N2)cc1 (configuration not stated)	-7.8	-0.4	6.0	20212*	?	-1.6
O=C(Nc1ccn(Cc2c(F)c(F)cc(F)c2F)n1)c1cccc(Cn2cc([N+](=O)[O-])cn2)c1	-2.5	3.3	-1.0	23743*	-1.6	5.6
Cc1nc2ncnn2c(N2CCN(C(=O)Cc3cccs3)CC2)c1C	-5.5	-15.9	2.2	22223*	3.3	9.3
O=C(NCc1cccnc1)c1noc2c1CCCC2	-9.4	-2.4	2.0	21847*	3.6	2.1
CCc1cccc2sc(N(CCN(C)C)C(=O)c3cccc(SC)c3)nc12	/	42.0*	/	/	/	/
Cc1cc(C(=O)Nc2nccs2)c2cc(F)ccc2n1	-1.0	-4.8	?	3076	0.8	4.0
O=C(Nc1nnc(-c2ccc(Br)o2)o1)c1ccc(F)cc1F	/	4.0	/	/	/	/
CN(C)c1ccc(CCCNS(=O)(=O)c2cccc(Cl)c2)cc1	/	19.0	/	/	/	/
O=C(C1=C(O)C(=O)N(CCN2CCOCC2)C1c1cccc(O)c1)c1cc2ccccc2o1 (configuration not stated)	-7.1	-2.1	12.2	4754	2.8	-2.9
CN(C(=O)COc1ccc(Cl)cc1Cl)C1CCCCC1	/	-28.0	/	/	/	/
CC(=NNC(=O)C1COc2ccccc2O1)c1ccccn1 (configuration not stated)	/	61.5*	/	/	/	/
Cc1ccc(-c2nc3ncccc3o2)cc1NC(=O)c1ccc(F)cc1	/	1.0	/	/	/	/
O=C(Cn1cnc2c([nH]c3ccccc32)c1=O)NCc1cccc(C(F)(F)F)c1	/	-26.0	/	/	/	/
C=C(C)c1ccc(C(C)(C)NC(=O)N(Cc2ccccc2)Cc2ccco2)cc1	-2.0	-22.2	-1.1	22989*	?	-1.3
COc1cc(C(=O)NC(=S)Nc2ccc(Cl)c(C(=O)O)c2)cc(OC)c1OC	-2.7	-13.4	1.1	3734	-0.1	-6.2
COc1ccc(N2C(=O)c3cccc4cccc(c34)C2=O)cc1	13.1	-6.0	7.2	3095	2.5	6.8
Cc1cc(C)c(C)c(S(=O)(=O)NCC(=O)N2CCCC2)c1C	-0.9	-9.8	0.2	20412*	0.6	-0.8
OCc1ccnc(-c2ccccn2)n1	/	89.0*	/	/	/	/
SMILES	Anthrax LF inh2	SSB-PriA inh	BoNT F protease	Bead autofluor	BoNT-A LC inh2	MazF activator
COCCNC(=O)c1sc2ncn(CC(=O)Nc3ccc(C)c(Cl)c3)c(=O)c2c1C	0.9	2.0	-6.1	2017	0.2	5.8
CCC(/C=C1\Sc2ccc(OC)cc2N1CCO)=C\c1sc2ccc(OC)cc2[n+]1CCO	-25.7	23.5	-120.3	1224	40.5*	-0.1
O=C(CCSc1ccccc1)NCCc1nc(C2CC2)cc(C(F)(F)F)n1	/	-8.0	/	/	/	/
Cn1c(=O)oc2cc(S(=O)(=O)NCc3ccco3)ccc21	-1.4	5.2	3.8	4388	-0.7	5.8
COc1cc(CNCCSc2nnnn2C)cc(OC)c1OC	-2.7	-5.5	-3.7	8512	-0.8	8.4
N#Cc1nc(COc2ccccc2)oc1N1CCN(Cc2ccccc2)CC1	-0.6	-24.5	-1.9	4305	-0.5	0.2
CCS(=O)(=O)NCCNc1ccc(C)nn1	/	-3.0	/	/	/	/
CCOc1cc(C(=O)Nc2cccc3ncccc23)cc(OCC)c1OCC	-1.2	-23.6	-1.8	20303*	1.0	9.5
O=C(NCCSc1ncc(-c2ccc(F)cc2)[nH]1)c1ccccc1F	/	2.0	/	/	/	/
Cc1ccc(C2(C(F)(F)F)NC(=O)N3CCCN=C3S2)cc1 (configuration not stated)	0.8	-14.3	-10.6	8142	-0.7	-3.8
CN(C)CCN(C(=O)c1ccc(S(=O)(=O)N(C)c2ccccc2)cc1)c1nc2cc3c(cc2s1)OCO3	-2.2	36.0*	8.2	5799	0.9	-11.1
CCn1nc(C(=O)OCC(=O)c2c[nH]c3ccccc23)c2ccccc2c1=O	38.0*	1.0	-17.5	10209	44.7*	5.2
O=C(OC1CSc2nc3ccccc3n2C1)c1ccco1 (configuration not stated)	-4.6	3.5	-0.3	21891*	1.0	6.8
O=C(NCCC1=CCCCC1)C1CCCN(S(=O)(=O)c2ccc(F)cc2)C1 (configuration not stated)	-3.5	-6.6	-6.8	2538	0.1	14.8
Cc1cc(C)nc(N2CCCC(C(=O)Nc3ccc4c(c3)OCO4)C2)n1 (configuration not stated)	-1.2	-7.0	-2.7	20510*	-1.5	0.6
O=C(Cn1c(S(=O)(=O)Cc2ccccc2)nc2ccccc21)N1CCN(c2ccccc2)CC1	/	54.0*	/	/	/	/
N#Cc1nc(-c2ccc(F)cc2)oc1N1CCCCC1	-1.8	10.2	-12.8	3647	2.4	4.6
CCOc1ccc(NC(=O)NC2(C(=O)NCc3ccco3)CCCCC2)cc1	-3.1	-6.8	6.6	3781	-0.1	2.5
COc1ccccc1N=c1oc2c(OC)cccc2cc1C(=O)NCc1ccco1	-3.2	-6.3	0.6	20264*	0.8	68.8*
O=C(Nc1nnc(C2CCCO2)o1)C1CCCN(S(=O)(=O)c2ccc(Cl)s2)C1 (configuration not stated)	/	22.0	/	/	/	/
CCOC(=O)[C@H]1[C@H]2COc3ccccc3[C@@H]2N2C(=O)CN(Cc3ccc(C)cc3)C(=O)[C@@]12C	6.5	-5.0	-3.1	2989	0.1	542.4*
O=C(Nc1ccc(C(F)(F)F)cc1)C1CCCN1S(=O)(=O)c1cccc2cccnc12 (configuration not stated)	-8.8	1.6	-5.7	16378*	-1.2	6.5
O=C(Nc1cccc(Cn2cccn2)c1)c1cc2c(s1)CCCC2	-7.8	-5.8	-3.3	16682*	-3.0	7.5
Cc1nnc(NC(=O)Cc2csc(Nc3cccc(Cl)c3)n2)s1	/	10.0	/	/	/	/
CCCCn1c(=O)c(C(=O)c2ccccc2)nc2ccccc21	-1.2	-2.5	-7.0	21629*	-6.7	-3.8
O=C(NCc1ccc(F)cc1)c1cc(-c2cccs2)on1	0.2	-7.5	-0.1	10320	2.4	-1.0
O=C(/C=C/c1cccc(Cl)c1)NCc1ccncc1	-0.3	-10.3	-2.7	2046	-0.6	2.2
